Data on 33 molecules can be found in ChEMBL document CHEMBL4513146, “CO-ADD screening of Karazin Kharkiv National University (Ukraine) compounds”.

In one test the test system is Staphylococcus aureus. The note with it: Concentration 32 ug.mL-1;; ASSAY_TEST Inhibition of Bacterial Growth; detection method Absorption (OD600); MEDIA CAMHB; plate type 384well; NBS; CORNING #3640; time 18 hr.
Another test deals with Escherichia coli. The note with it: Concentration 32 ug.mL-1;; ASSAY_TEST Inhibition of Bacterial Growth; detection method Absorption (OD600); MEDIA CAMHB; plate type 384well; NBS; CORNING #3640; time 18 hr.

Results with a measured potency or affinity are listed apart.

One may read the Inhibition as the drop in the measured response relative to a control, in per cent.

For `Cc1ccccc1Oc1nccn2c(=O)n(CC(=O)Nc3ccccc3C(F)(F)F)nc12`, the results for the Inhibition with Staphylococcus aureus and in the test on Escherichia coli were 10.19% and 1.35%, respectively.
Turning to `COc1cc(NC(=O)CSc2nnc3c(=O)n(-c4ccccc4)ccn23)cc(OC)c1`, the figures for the Inhibition in the test on Staphylococcus aureus and in the test on Escherichia coli were 14.02% and 0.85%, respectively.
Turning to `CC(C)Cn1c(=O)c2sccc2n2c(=O)n(Cc3ccc(Br)cc3)nc12`, the results for the Inhibition in the test on Staphylococcus aureus and with Escherichia coli were 2.7% and -6.62%, respectively.
Consider `O=C(Cn1nc2c(N3CCOCC3)nccn2c1=O)NCc1cc(F)cc(F)c1`, for which the Inhibition is on record as 7.03% in the test with Staphylococcus aureus and -4.76% in the test with Escherichia coli.
Take `CCCNC(=O)Cn1nc2n(Cc3cccs3)c(=O)c3sccc3n2c1=O`: the Inhibition in the test on Staphylococcus aureus is listed as 6.83%; in the test on Escherichia coli, -4.01%.
As for `Cc1c(Cl)cccc1-n1ccn2c(=O)n(Cc3cccc(F)c3)nc2c1=O`, the Inhibition was 9.54% with Staphylococcus aureus and -6.71% with Escherichia coli.
For `COc1ccc(NC(=O)CSc2nnc3ccc(C(=O)Nc4cccc(F)c4)cn23)cc1`, the Inhibition with Staphylococcus aureus turned out to be 8.78%; with Escherichia coli, 3.37%.
In the same order, the values of `CCOc1ccc(-n2ccn3c(SCC#N)nnc3c2=O)cc1` are 8.92% and 2.37%.
As to `COc1ccc(-c2cc3c4nnc(SCC(=O)Nc5cc(Cl)ccc5C)n4ccn3n2)cc1`, the Inhibition was -1.91% with Staphylococcus aureus and -8.79% in the test on Escherichia coli.
On the same counts, the results for `O=C(Cn1nc2ccc(Sc3ccccc3)nn2c1=O)Nc1ccc(F)c(Cl)c1` are 8.3% and -2.75%.
Regarding `CCc1ccccc1Sc1nccn2c(=O)n(CC(=O)N3CCN(c4ccc(F)cc4)CC3)nc12`, the Inhibition in the test with Staphylococcus aureus was 2.23%; with Escherichia coli it was -2.15%.
For `CSc1ccc(CNC(=O)Cn2nc3c(N4CC(C)CC(C)C4)nccn3c2=O)cc1` (stereo unspecified), the Inhibition amounted to 11.21% in the test on Staphylococcus aureus and 0.68% in the test on Escherichia coli.
Take `O=S(=O)(c1cccn2cnnc12)N(Cc1cccc(Cl)c1)c1ccc(F)cc1`: the Inhibition is -11.31% in the test on Staphylococcus aureus and -14.45% with Escherichia coli.
On the same counts, the results for `Cc1ccc(C)c(NC(=O)Cn2nc3ccc(-c4ccc(C)c(C)c4)nn3c2=O)c1` are -1.85% and -17.07%.
As for `CCc1nnc2c(SCC(=O)Nc3cccc(C(C)=O)c3)nc3ccccc3n12`, the Inhibition came out at 2.41% in the test with Staphylococcus aureus and 4.71% with Escherichia coli.
Regarding `COC(=O)c1ccccc1NC(=O)Cn1nc2c(SC3CCCCC3)nccn2c1=O`, the Inhibition is recorded as -10.07% in the test with Staphylococcus aureus and -11.96% in the test on Escherichia coli.
In the case of `Cc1ccc(NC(=O)CSc2nc3ccccc3n3cnnc23)c(C)c1`, the Inhibition in the test on Staphylococcus aureus is -8.66%; in the test with Escherichia coli, -6.3%.
Turning to `O=C(Cn1nc2ccc(Sc3cccc(F)c3)nn2c1=O)Nc1ccc(Cl)cc1`, the Inhibition with Staphylococcus aureus is 7.1%; in the test on Escherichia coli, -8.49%.
In the same order, the values of `Cc1ccc(NC(=O)Cn2nc3c(SCc4ccccc4)nccn3c2=O)cc1C` are 6.06% and -10.79%.
On the same counts, the results for `COc1ccccc1N1CCN(C(=O)CSc2nc3ccccc3n3cnnc23)CC1` are 11.06% and 4.69%.
Regarding `Cc1ccc(NC(=O)Cn2nc3c(Oc4ccccc4)nccn3c2=O)c(Br)c1`, the Inhibition in the test on Staphylococcus aureus is 1.04%; in the test with Escherichia coli, -7.68%.
As to `O=C(CCc1nnc2ccc(-c3ccc(Cl)cc3)nn12)NCc1ccc(F)cc1Cl`, the Inhibition was 11.56% with Staphylococcus aureus and -1.56% with Escherichia coli.
In the case of `COc1cccc(CN(c2ccc(C(C)C)cc2)S(=O)(=O)c2cccn3cnnc23)c1`, the values for the Inhibition in the test with Staphylococcus aureus and with Escherichia coli were 7.94% and -1.44%, respectively.
In the same order, the values of `O=C(CSc1nnc2c(=O)n(-c3ccccc3)ccn12)c1ccc(F)cc1` are 16.24% and -2%.
Take `O=C(CSc1nnc2c(=O)n(-c3ccc(Br)cc3)ccn12)c1c[nH]c2ccccc12`: the values for the Inhibition in the test on Staphylococcus aureus and with Escherichia coli were 12.46% and -2.65%, respectively.
Take `CCOC(=O)c1ccccc1NC(=O)Cn1nc2c(Oc3cccc(OC)c3)nccn2c1=O`: the Inhibition with Staphylococcus aureus is listed as -10.31%; with Escherichia coli it was 1.57%.
Turning to `CC1CC(C)CN(c2nccn3c(=O)n(CC(=O)NCc4ccccc4Cl)nc23)C1` (stereo unspecified), the Inhibition in the test with Staphylococcus aureus came to 3.32%; in the test on Escherichia coli it was 2.48%.
For `O=S(=O)(c1ccc2nncn2c1)N(Cc1cc(F)cc(F)c1)c1ccccc1`, the Inhibition is listed as 0.37% in the test on Staphylococcus aureus and -13.22% with Escherichia coli.
On to `COc1ccc(NC(=O)CSc2nnc3c(=O)n(-c4cccc(OC)c4)ccn23)cc1`, for which the results for the Inhibition in the test on Staphylococcus aureus and in the test with Escherichia coli were 14.04% and -12.03%, respectively.
In the case of `COc1ccccc1NC(=O)Cn1nc2n(CCCOC(C)C)c(=O)c3ccccc3n2c1=O`, the Inhibition in the test with Staphylococcus aureus was determined as 11.96%; in the test with Escherichia coli, 2.24%.
With `C=Cc1ccc(Cn2nc3c(=O)n(-c4cccc(Cl)c4C)ccn3c2=O)cc1`, the Inhibition was -2.71% with Staphylococcus aureus and -4.95% in the test on Escherichia coli.
`COc1cc(NC(=O)Cn2nc3c(SC4CCCCC4)nccn3c2=O)cc(OC)c1`: the Inhibition in the test with Staphylococcus aureus is 0.44%; with Escherichia coli, -4.73%.
Regarding `COc1ccc(C(=O)CSc2nnc3c(=O)n(-c4ccc(Br)cc4)ccn23)cc1`, the Inhibition came out at 17.48% in the test with Staphylococcus aureus and 2.13% in the test with Escherichia coli.
